# Measurements: paper PMC5540273 (PLoS ONE, 2017)
# Key:
# Conditions in all cases: concentration: 1 μM, replicates: in singlicate; n = 1
# VEGFR2 = test system: T1, VEGFR2
# T1 construct: gene KDR
# VPS34 = test system: T2, VPS34
# T2 construct: gene PIK3C3
# VRK2 = test system: VRK2
# WEE1 = test system: WEE1
# WEE2 = test system: WEE2
# WNK1 = test system: WNK1
# WNK2 = test system: WNK2
# WNK3 = test system: WNK3
# WNK4 = test system: WNK4
# YANK1 = test system: T3, YANK1
# T3 construct: gene STK32A
# 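Further: KINOMEscan kinase panel screen.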
Compound,%Inh (VEGFR2) [%],%Inh (VPS34) [%],%Inh (VRK2) [%],%Inh (WEE1) [%],%Inh (WEE2) [%],%Inh (WNK1) [%],%Inh (WNK2) [%],%Inh (WNK3) [%],%Inh (WNK4) [%],%Inh (YANK1) [%]
CC[C@@H]1CO[C@H](C(=O)Nc2ccccc2)CN1c1cc(-c2ccc3c(N)n[nH]c3c2)nc(NC)n1 [GSK2376236],8,12,0,2,0,4,10,5,0,41
Cn1cncc1C(=O)NC1CCN(c2ccnc(Nc3ccc(F)cc3)n2)C1 (centres unmarked) [GSK1379717],17,0,0,7,0,12,0,22,0,3
O=C1NC(=O)C(c2ccc(Cl)cc2)=C1Nc1ccc(O)cc1 [SB-340867],0,2,0,0,0,0,48,0,0,0
Cc1ccc(NC(=O)Nc2ccc(Cl)cc2)cc1-c1ccc(C(=O)Nc2ccncc2)cc1 [GSK1398472],9,0,0,16,5,7,0,13,23,1
COc1cccc(NC(=O)Nc2ccc(C)c(-c3ccc(C(=O)Nc4ccncc4)cc3)c2)c1 [GSK1398474],6,0,0,11,4,0,0,28,0,18
CNC(=O)c1ccc(C)c(-n2c(C)cc(OCc3ccc(F)cc3F)c(Br)c2=O)c1,0,0,0,0,0,0,0,0,0,4
CCc1ccc(-c2ccc3c(c2)-c2n[nH]cc2S(=O)(=O)N3C)cc1,0,4,0,14,0,23,2,3,0,0
Cc1ccc(NC(=O)Nc2ccccc2)cc1-c1ccc(C(=O)Nc2ccncc2)cc1 [GSK1398471],0,0,0,26,0,0,36,0,0,9
O=C(Nc1n[nH]c2nc(-c3ccco3)c(Br)cc12)C1CCN(Cc2ccccc2)C1.O=C(O)[C@H](O)[C@@H](O)C(=O)O (centres unmarked) [SB-742034],7,0,0,0,8,0,0,0,2,0
O=C(Nc1n[nH]c2nc(-c3cccs3)c(Br)cc12)C1CC1 [SB-735297],0,6,0,0,0,0,0,0,29,0
COC(=O)C(Cc1ccccc1)NC(=O)NC1CCN(c2ccnc(Nc3ccc(F)cc3)n2)C1 (centres unmarked) [GSK1379714],7,3,38,0,13,3,46,38,45,0
Cc1nccc(-c2c(-c3ccc(F)cc3)ncn2CCCN2CCOCC2)n1.Cl [SB-282975],0,0,0,9,16,12,6,2,0,0
CC(=O)c1c(C)c2cnc(Nc3ccc(N4CCNCC4)cn3)nc2n(C2CCCC2)c1=O,6,0,0,0,0,0,0,0,0,16
COc1ccc2cc(-c3nc(-c4ccccc4C(C)C)[nH]c3-c3ccncc3)ccc2c1 [SB-660566],0,0,0,12,15,10,14,42,0,16
CNc1nc(-c2ccc3c(N)n[nH]c3c2)cc(N2C[C@@H](C(=O)Nc3ccccc3)CC[C@H]2C)n1 [GSK2298859],0,7,0,9,0,0,0,33,29,46
Nc1nccc(-c2c(-c3ccc(F)cc3)ncn2C2CCN(Cc3ccccc3)CC2)n1 [SB-219980],1,0,0,0,0,7,12,0,0,28
CC(C)c1ccc(O)cc1Nc1ccnc2ccc(C(F)(F)F)cc12 [GW482059],0,15,0,0,5,1,0,0,0,0
CN1c2ccc(-c3ccc(C(N)=O)cc3)cc2-c2[nH]ncc2S1(=O)=O,21,0,3,14,0,6,0,4,0,0
CNc1nc(-c2ccc3c(N)n[nH]c3c2)cc(N2C[C@@H](C(=O)NC3CCCCC3)OC[C@H]2C)n1 [GSK2375584],17,0,43,29,3,5,25,28,41,7
Fc1ccc(-c2nn3cccc(F)c3c2-c2ccncc2)cc1 [GW475620],1,15,22,0,5,5,20,5,9,28
COc1ccc(Nc2nccc(-c3ccc(NC(=O)c4cc5cc(F)ccc5[nH]4)cc3)n2)cc1 [GSK1229496],0,2,0,7,0,0,14,18,51,0
CNCc1ccc2nc(NC(=O)c3ccc(C(C)(C)C)cc3)cn2c1,6,2,74,0,0,0,0,30,13,2
CCn1c(-c2ccccc2)nc2cnccc21 [SB-733416],0,0,34,8,2,17,0,26,19,0

Compound,%Inh (VEGFR2) [%],%Inh (VPS34) [%],%Inh (VRK2) [%],%Inh (WEE1) [%],%Inh (WEE2) [%],%Inh (WNK1) [%],%Inh (WNK2) [%],%Inh (WNK3) [%],%Inh (WNK4) [%],%Inh (YANK1) [%]
O=C1NC(=O)C(c2ccc(Cl)cc2)=C1Nc1cccc(Cl)c1 [SB-317651],0,90.2,90.5,0,29,0,27,0,0,0
COc1ccc(CSc2nnc(-c3ccc4c(c3)CCO4)o2)cc1,0,15,0,0,14,0,0,0,0,0
Cc1cnc(N)c(/C=C/c2cncc(C(=O)NCCc3ccc(Cl)cc3Cl)c2)c1.Cl [GSK190937],0,0,26,5,0,3,4,30,4,0
COc1cccc(CNC(=O)NC2CCN(c3ccnc(Nc4ccc(F)cc4)n3)C2)c1 (centres unmarked) [GSK1379723],1,0,0,3,12,6,13,5,7,0
COc1cc2ncnc(Nc3cccc(Br)c3)c2cc1OC.Cl [GI230329],0,41,24,2,6,0,0,41,16,56
Cc1ccc(NC(=O)c2ccc(Cl)cc2)cc1-c1ccc(C(=O)Nc2ccncc2)cc1 [GSK1398467],0,0,27,0,8,0,0,31,22,2
O=c1cc(N2CCOCC2)nc2n(Cc3cccc(Cl)c3Cl)c3ccccc3n12 [GSK2299009],7,96.7,0,28,17,6,42,5,0,22
COC(=O)C(NC(=O)NC1CCN(c2ccnc(Nc3ccc(F)cc3)n2)C1)c1ccccc1 (centres unmarked) [GSK1379712],14,0,24,9,0,22,28,36,25,0
CC(=O)c1c(C)c2cnc(Nc3ccn(C)n3)nc2n(C2CCCC2)c1=O,0,3,28,0,0,0,0,0,0,0
Cc1ccc(NC(=O)Nc2ccccc2F)cc1-c1ccc(C(=O)Nc2ccncc2)cc1 [GSK1398477],0,11,0,26,12,2,0,0,0,5
Fc1ccc(-c2nc[nH]c2-c2ccncc2)cc1 [SB-217360],0,26,19,4,0,11,0,9,2,7
COc1ccc(CSc2nnc(-c3ccc4ncsc4c3)o2)cc1C(F)(F)F,0,0,0,0,0,0,8,0,0,0
COc1ccc(Nc2nccc(N3CCC(NC(=O)C(C)c4ccc(Cl)cc4)CC3)n2)cc1 (centres unmarked) [GSK1379812],1,0,0,31,0,0,0,47,19,10
Cn1cnc2c(N)ncnc21 [SKF-97623],100,0,96.8,0,29,0,8,0,0,0
CCn1c(-c2c(N)noc2C)nc2cnccc21 [SB-737856],0,0,0,18,11,20,0,17,78,9
Fc1ccc(-c2nc3n(c2-c2ccncc2)CCS3)cc1 [GI98581],0,21,0,3,7,0,7,13,2,13
Cc1ccccc1Cn1ccn2c(=O)cc(N3CCOCC3)nc12 [GSK2269905],0,88,0,0,0,10,0,8,0,8
COc1cccc(C2=C(Nc3cc(Cl)c(O)c(Cl)c3)C(=O)NC2=O)c1 [SB-390767],0,0,20,0,0,20,0,16,17,0
CC(C)c1cc(-c2ccc3c(N)n[nH]c3c2)nc(N)n1 [GSK2250882],0,9,4,11,6,0,0,3,0,20
Cl.Cl.Cl.N#Cc1ccc(CCNc2nccc(-c3cccc(CN4CCNCC4)c3)n2)cc1 [GSK2137462],0,7,0,90.8,0,0,0,0,95.5,12
COc1ccc(-c2coc3ccc(-c4nnc(C)o4)cc23)cc1,0,0,0,0,4,0,32,0,0,0
CS(=O)(=O)CCNCc1nc(-c2ccc3ncnc(Nc4ccc(OCc5ccccc5)c(Cl)c4)c3c2)cs1.Cl [GW582764],0,0,50,0,16,6,13,45,60,0
Cc1ccc(NC(=O)Nc2ccc(Cl)c(C(F)(F)F)c2)cc1-c1ccc(C(=O)Nc2ccncc2)cc1 [GSK1398470],0,0,8,3,10,0,8,0,0,60

Compound,%Inh (VEGFR2) [%],%Inh (VPS34) [%],%Inh (VRK2) [%],%Inh (WEE1) [%],%Inh (WEE2) [%],%Inh (WNK1) [%],%Inh (WNK2) [%],%Inh (WNK3) [%],%Inh (WNK4) [%],%Inh (YANK1) [%]
O=C(Nc1n[nH]c2nc(-c3cccs3)c(Br)cc12)C1CCCC1 [SB-743341],28,0,0,0,22,0,5,0,3,24
Nc1ncnc2occ(-c3ccc4c(c3)CCN4C(=O)Cc3cc(F)ccc3F)c12 [GSK2645446],0,0,0,0,13,1,14,38,60,0
Cc1c(Cn2c3ccccc3n3c(=O)cc(N4CCOCC4)nc23)cccc1C(F)(F)F [GSK2306394],0,80,0,0,3,2,23,0,0,0
COc1ccc(Nc2nccc(N3CCC(NC(=O)c4cc5ccccc5s4)C3)n2)cc1 (centres unmarked) [GSK1379738],0,0,0,10,0,14,11,34,24,0
COc1ccc(CSc2nnc(-c3ccc4nccn4c3)o2)cc1C(F)(F)F,10,7,7,9,0,0,0,0,2,20
COc1ccc(Nc2nccc(N3CCC(NC(=O)C(C)c4ccc(Cl)cc4)C3)n2)cc1 (centres unmarked) [GSK1379735],0,15,0,16,0,6,31,8,0,69
Cc1c(Cn2c(C)c(C)n3c(=O)cc(N4CCOCC4)nc23)cccc1C(F)(F)F [GSK2328680],0,20,0,9,14,0,0,0,0,6
Cn1cncc1-c1cc2c(Nc3ccc(OCc4ccccc4)cc3)ncnc2cn1 [GW281179],0,0,0,2,0,7,7,25,14,0
COC(=O)c1cccc(NC(=O)NC2CCN(c3ccnc(Nc4ccc(F)cc4)n3)C2)c1 (centres unmarked) [GSK1379725],0,0,0,16,5,0,18,27,0,0
COC(=O)c1cccc(NC(=O)NC2CCN(c3ccnc(Nc4ccc(OC)cc4)n3)C2)c1 (centres unmarked) [GSK1379746],0,0,0,7,0,11,4,51,46,0
O=C(Nc1n[nH]c2cc(-c3ccsc3)ccc12)C1CC1 [SB-732932],13,27,0,0,13,18,34,18,9,0
CSc1ccc(-c2nc3n(c2-c2ccncc2)CCC3)cc1 [SKF-105561],11,19,3,0,7,24,21,30,3,0
COc1nccc(-c2c(-c3ccc(F)cc3)ncn2CCCN2CCOCC2)n1 [SB-282852],1,21,77,0,52,11,14,0,0,0
CS(=O)(=O)CCNCc1nc(-c2ccc3ncnc(Nc4ccc5c(cnn5Cc5ccccc5)c4)c3c2)cs1.Cl.Cl [GW569716],0,0,16,0,5,5,3,0,62,3
FC(F)(F)c1ccccc1-c1cc(-c2c[nH]nc2-c2ccccn2)ccn1 [GW679396],1,0,0,4,5,0,0,13,11,3
Cc1ccc(-c2nc(Nc3ccncc3)c3ccccc3n2)s1 [GSK189015],0,0,0,8,4,0,3,0,0,15
CNc1cc(-c2ccc3c(N)n[nH]c3c2)nc(N)n1 [GSK2224810],25,0,0,1,5,0,0,19,88,36
CS(=O)(=O)Cc1ccc(Nc2nccc(-c3c(-c4cccc(NC(=O)C5CCCCC5)c4)nn4ncccc34)n2)cc1 [GSK350559],29,0,49,0,0,0,14,0,44,26
CCCCc1nn2ncccc2c1-c1ccnc(NC2CC2)n1 [GW684374],0,0,4,34,0,3,15,26,14,6
Cc1ccccc1-c1cc(-c2c[nH]nc2-c2ccccn2)ccn1 [GW680061],0,0,0,8,0,14,14,24,31,0
CC(=O)c1cccc(NC(=O)NC2CCN(c3ccnc(Nc4ccc(F)cc4)n3)C2)c1 (centres unmarked) [GSK1379710],8,10,19,19,10,10,0,49,22,12
Cc1cccc2c(-c3ccncn3)c(-c3ccc(F)cc3)nn12 [GW515532],5,30,0,0,0,16,0,22,0,26
